The values that follow come from article PMC12864922, “TDP-43 directly inhibits mRNA accumulation in neurites through modulation of mRNA stability”.

The labels stand for the following.
B1: ENSMUSG00000090935.679|Synj2bp (ssRNA)
RNA: GGGAGUUCUACAGUCCGACGAUCGCUUCGAUAUCCGCAUGCUAUGAACCUUGAGAUUCACCACUGUCAGGAGCUCUCUCUCUCUGCUUAGAAUCAUCCAGACAGCGGGCUGGUCAGCCCACAUUAAAUAAGAACAUGUGGGACUAGAAUUCAGUCAACAAUGACAUGUUUCAUCAGGUGGUUAAAAUGUACAGAUUCUGUUGGAAAUGUUCCAUGGUAUUUCAAUAGCCAGAAUGAAGAACUGGGCUAAGUCCAGAGCUCUGCUCUCUGAGCAUCUGCCCCAGAUACAGAGGCAGAGUAUGAACUCUUGCGGUCGCACUAGUGUGGAAUUCUCGGGUGUCAAGG
B2: ENSMUSG00000043670.52|Diras1|235:240 (ssRNA)
RNA: GGGAGUUCUACAGUCCGACGAUCGCUUCGAUAUCCGCAUGCUACACCAGCCUACAGUAAGGUUGGGCUCCAUCCCUGCCUCUUCACACCUCCAUAGCUUCAUCCUUUGCAGACCUCUCCCUCUAUAUCUCUUUGCUCCCCCACCCCCAUUCUAUCUGCACCCCACAACCACACACUGGAGGUUUGAUCCCUGUGGAUCUGAAAACAGGGACCUGGCUAAGGAACUGCUCAUCCCAGUCAGGCCCAGAGAGGUUACCUUGCCUCUCCAUCUCUGUCCCACACACCCCAGCCAUGCCCACUGUCCCUCUUGCGGUCGCACUAGUGUGGAAUUCUCGGGUGUCAAGG
B3: ENSMUSG00000029028.191|Lrrc47 (ssRNA)
RNA: GGGAGUUCUACAGUCCGACGAUCGCUUCGAUAUCCGCAUGCUACCCAUCUCUGUGCAUCCUGACUGCGCACAUCCCAUCUCCGCAUGUGUACGCAUCUGUACCAGCACACAGCUGCCAUCCCUCGAGCCACAGUGCCUGGUCCUAAGGACCCAGCAGCUGCACAGAGGACUUGGUGGCCCCGUGCCUUGCCAUCUGGCUGAGAAGAGAACCAGACCCUCAGCCUUCCCCCUCGACACCUUCUCGUUGGUGACCUCUGACCUUAAAGGACCAUUUCUACCUUCUGUAAAAGAACACCUGUUUGGCUCUUGCGGUCGCACUAGUGUGGAAUUCUCGGGUGUCAAGG
B4: ENSMUSG00000061578.1057|Ksr2 (ssRNA)
RNA: GGGAGUUCUACAGUCCGACGAUCGCUUCGAUAUCCGCAUGCUAUGUGAAAGUCUGAUGACUCAAAUCAAAGUUUGGUUUUUCUUUUCUACUACUCUGAAGGAAAAUCUCAGCUUGGCUAUUUCUUCAUGUUUUAAAAAUGUCUUGACUUCUCUCAGCAACCAACUUCAGGUGCCAGGAUAUGAGAUGCUAAGGUUCAGGGGUGGUGGAGGUGAUUCUAUCCAGUGGCCAGCAAUACCCAAAAGCAGCCAACCAUGAAAAUAGAGGUUUGUAAUGUACAGAAGGCUGGGGGAGCUUUCAGGGGUCUCUUGCGGUCGCACUAGUGUGGAAUUCUCGGGUGUCAAGG
B5: ENSMUSG00000043670.174|Diras1 (ssRNA)
RNA: GGGAGUUCUACAGUCCGACGAUCGCUUCGAUAUCCGCAUGCUACAGCAAAGUCCCUGUGUGCGGUGAUAGGACUAGUGGCUGCUGCCCUAGGGCUCUGACAGAAUCUGAGCCUCUUUGCUGGUCAUGUGUACUCUGGAGACUGUCCCCCAUGUCUGCCCUGAGUUACGGAGCCCCUGUGGUAUCUGCGAGACUGUCCAGGAGACUUGAGUGGCUCCUGGGCCUGUGUCCCACCCAGAUGAGGGUGACUUAGAAUUCUGUGUUUAUGUGCCUGUGUGUGUGGAUGGGUGUGUGUCUGUCUUGGGCUCUUGCGGUCGCACUAGUGUGGAAUUCUCGGGUGUCAAGG
B6: ENSMUSG00000029636.81|Wasf3|153:157 (ssRNA)
RNA: GGGAGUUCUACAGUCCGACGAUCGCUUCGAUAUCCGCAUGCUAUGAUGUCUUCCAACCAGUGGGUGAUACGUUUUCCUGUUUCUUCCCUUUGCAAAUUGAAUUCCAGGUAGAUAUGGUUGUAGAGGGGAAAGUUUAACAAAUCAGAAUGAAAUGUUUGUCUGUUUGCACACUGGGCCUGGUGGCCUCCAAGGAAAACACAACGAUCGUUUGCUUUCUCUAUCUUGGCGCUUGCAACCGAGAGCGGCCAUUUUUAUGAGGGGAGCCCUGUGGGUACUCAUGUGGAAAGUGCCCACUGACUUUGGCUCUUGCGGUCGCACUAGUGUGGAAUUCUCGGGUGUCAAGG
B7: ENSMUSG00000029028.64|Lrrc47 (ssRNA)
RNA: GGGAGUUCUACAGUCCGACGAUCGCUUCGAUAUCCGCAUGCUAUGGGUAUGCUGUAGAUGUCUGUGUAGGUGUGGAUAUGCUGUAGGUAUCUGGGUGUGCUGUAGGUGUCUGUGUGGGUGUGGGUGUGCUGUGGGUGUCUGUGUGGGUGUGCUGUAGGUGUCUGUAGGUGUGGGUAUGCUGCAGGUGUGGGUGUGCUGUAGAUCUCUAUAGGUGUGGGUGUGCUGUAGGGGUCUGUGUGGGUAUAGGUGUGGGUGUGCUGUAGAUUCUGUGUAACUGGUUCUUUGCUGUUUCUCUGGGUGUUUCUCUUGCGGUCGCACUAGUGUGGAAUUCUCGGGUGUCAAGG
B8: ENSMUSG00000058297.508|Spock2 (ssRNA)
RNA: GGGAGUUCUACAGUCCGACGAUCGCUUCGAUAUCCGCAUGCUAUAGCCUGGGAGUUCUGGCAGGAGGCAAAGUUGGUGAGAGUCCUGGGACAUCUUACCCCCAGUGUUCCACAGGAGUCGUGACCACGUGUGAUGGGUGGGCACAGGUCUGCCUUGCUCCAGCCCCCUCCCUUGGUUUCUGUUGGUACCCAUUUGGCUUUUAUCUGCUUUCUGCUUCACCACUAAGUGCGUAGGUGGGGUCUUUUGAUAUCGGCUCCCCAAAGCCCAAGCCCACAGCCCUAGGAGAGAACCAGGGGCCCAUCUCUCUUGCGGUCGCACUAGUGUGGAAUUCUCGGGUGUCAAGG
B9: ENSMUSG00000031028.667|Tub|229:233 (ssRNA)
RNA: GGGAGUUCUACAGUCCGACGAUCGCUUCGAUAUCCGCAUGCUAAGGACAGGCAAAAUUUCUCUAGCUGAGAGCACACUUAGCCAGUUUUCACGCCUAGAACAUAUAUGUCGAUUUGCACAUGAUUGUCUUUUCCUAUUUUGGAGUGGUCAGACAUUUUAUUUUUGUUCAAAAUUAUCUGGAGUUUUAGACAAACUUGCAAAACUGUGCUUUUAUUAAGUGACUUUUUGAAUAAACUUUUUGGUAUUCUGAAGCAAAUGUAUUUAUUUAUUGCAUACUGCAAUGACAAACUUGGUAUUUUCCCACUCUUGCGGUCGCACUAGUGUGGAAUUCUCGGGUGUCAAGG
B10: ENSMUSG00000058297.445|Spock2|189:193 (ssRNA)
RNA: GGGAGUUCUACAGUCCGACGAUCGCUUCGAUAUCCGCAUGCUAUGGUGGGGCUGAAGGUUCCCAAGUAGCUUCUAGUUAAGCAAGCUUCGUGUUUCCUCAGGAGCAAGGUCACACAGGUCAGAUUAUUGUCGGUCCUGCGGGCCUCAUCCUUGAAUAAGCUGCCUGCCCAGUUCCUCCAUCCGUGUUCCUGCCUGCUCCCGUUCCCUUGUUGCGGGCAGGAGAGGUAGGGCACACAUGGAAAGAGUUCAACCAAAUUACGGCAGCACCACAUCUUGCCGAGCCCUGGAGCUGCCCUACUAAGACUCUUGCGGUCGCACUAGUGUGGAAUUCUCGGGUGUCAAGG
B11: ENSMUSG00000028439.22|Fam219a|136:142 (ssRNA)
RNA: GGGAGUUCUACAGUCCGACGAUCGCUUCGAUAUCCGCAUGCUACGCUGACCUGGGCCCGGUGGGAUGCAGCAGGAGAGACCCCUACCCUGCUGGUCCACUGGUCCCCAGCCCCGCGCCUCUUAGAGCCGCCAACCUCGUAACAGUCAUUGCUUCCUCCUAUGGUAGGACGUGUACCUCACACACAUCAAGGAGCCGGAGAAACCAAAACCGGGUCUGUCUCCAGCCCCGGGGCUGAGGAGGGGUGGGCACUGUUUGUUCGGUUACUUGGGGGGAACCACACCCAAGCACCCUGCCACCUCUCCCUCUUGCGGUCGCACUAGUGUGGAAUUCUCGGGUGUCAAGG
B12: ENSMUSG00000061578.153|Ksr2|12:16;34:49;85:89 (ssRNA)
RNA: GGGAGUUCUACAGUCCGACGAUCGCUUCGAUAUCCGCAUGCUAGACGGUCCUGGCAUACCAUGAUGGGUUACAUGGCACACACACACACACAAACUGUUUACAAUGGUCUCCCUGCCUCUCACGGGCACACAUCCAGGAGAAUGCACAUAGAGAGGUUCUGUGGUCUCUGCUGUCGCCUGGUGCUGAAUCCUGAGUGGUUUCCCCACUGAGGACCCUGUGACCCUGUGACCCUUGGCCCCUCCCUUAUUGUGCACACUCAGCACCCCAUCUUCCAAGCCUUUCUUCAUCCCCCACCUUCUUUUCUCUUGCGGUCGCACUAGUGUGGAAUUCUCGGGUGUCAAGG
B13: ENSMUSG00000028439.351|Fam219a (ssRNA)
RNA: GGGAGUUCUACAGUCCGACGAUCGCUUCGAUAUCCGCAUGCUACCCCCCACCGCAUCCCCACUGGGCUCUUUGACUCACCCUUCUAGAACAUGGGUGCCUCCUCUCUUUAGACUGCUGCCUUUGCCUCUGACUUCCUGUGGGAUUGAGAGCCAAGGGCCAGUGCCCUUGUGAGCGCACUAGUUCCGAAGCAGGCAAGGGCAUUAGGUGGUAUAUACAUAGCGGGUAGGGGUAGGAAGCUGGCAGCCUGCAGCUUCCAAGUCCAAGGAGAGCACACAGUUCCCUCCUUCCCUGCCUGGAAGUUGCUCUUGCGGUCGCACUAGUGUGGAAUUCUCGGGUGUCAAGG

Whole data set: some 9,900 sequences, median “r (bound/input frequency ratio)” near 0.7, cut for the highest 2% near 6.5. What follows is part of a selection rich in the highest values, with near analogues and random picks from the rest.

In this experiment the target is TDP-43 (Homo sapiens, UniProt Q13148 1-414). Briefly: RNA Bind-n-Seq with designed 260-mer pool; 25 mM Tris-HCl, 150 mM KCl, 3 mM MgCl2, BSA (printed 500 mg/mL), 20 units/mL SUPERase IN; pH not stated; 500 nM RNA pool, 1 h, 4 C; TDP-43 5, 50, 500 nM; high values mean tight binding. The conditions noted are these: protein: recombinant; tags: SBP (GST cleaved off with PreScission; pGEX-GST-SBP). In a few lines: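 Binding (R) is the ratio of each oligo's mapped-read-normalized abundance in the bound fraction to its abundance in the input. To obtain it, SBP-tagged recombinant TDP-43 (5, 50 or 500 nM) on streptavidin beads was incubated with 500 nM of an in vitro-transcribed 260-nt 3′ UTR oligo pool for 1 h at 4 °C in 25 mM Tris-HCl, 150 mM KCl, 3 mM MgCl2, BSA and SUPERase IN. The RNA retained after washing was released with biotin, then reverse transcribed, amplified by PCR and sequenced.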
Sequence of TDP-43 (Q13148 whole entry): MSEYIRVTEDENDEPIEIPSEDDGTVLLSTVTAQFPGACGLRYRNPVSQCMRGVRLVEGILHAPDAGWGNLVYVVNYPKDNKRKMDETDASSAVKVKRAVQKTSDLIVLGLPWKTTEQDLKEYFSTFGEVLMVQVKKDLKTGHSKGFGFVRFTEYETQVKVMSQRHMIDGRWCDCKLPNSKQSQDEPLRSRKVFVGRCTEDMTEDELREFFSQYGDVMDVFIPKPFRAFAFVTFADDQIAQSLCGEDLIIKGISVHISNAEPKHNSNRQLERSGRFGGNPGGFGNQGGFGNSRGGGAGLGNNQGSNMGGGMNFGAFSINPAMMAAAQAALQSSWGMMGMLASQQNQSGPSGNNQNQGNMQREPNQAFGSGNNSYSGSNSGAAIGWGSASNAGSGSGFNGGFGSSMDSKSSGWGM
For the molecule B1, the binding signal was 0.733 R (bound/input frequency ratio).
For B2, the binding signal was 2.23 R (bound/input frequency ratio).
Next, B3: 0.696 R (bound/input frequency ratio).
The same measure for B4: 0.83 R (bound/input frequency ratio).
Consider B5, for which the binding signal is 5.89 R (bound/input frequency ratio).
Turning to B6, the binding signal is 5.11 R (bound/input frequency ratio).
As for B7, the binding signal is 5.28 R (bound/input frequency ratio).
The same measure for B8: 0.768 R (bound/input frequency ratio); for B9: 0.0728 R (bound/input frequency ratio).
Next, B10: 0.0933 R (bound/input frequency ratio); B11: 0.559 R (bound/input frequency ratio).
Turning to B12, the binding signal is 1.47 R (bound/input frequency ratio).
Take B13: the binding signal was 0.423 R (bound/input frequency ratio).
